Screening results: PubChem BioAssay, National Center for Advancing Translational Sciences (NCATS)
Shiga toxin inh: Shiga toxin inhibition; Vero cells, Shiga toxin protein synthesis inhibition reporter; inhibition, % at 38.7 µM; hit rate 9.2% among 290,000; AID 2315; in the data active = inhibition mostly above about 28%, no sharp cut-off; inactive = mostly below about 43%; note: 0% is about no effect
NS1 function inh: influenza NS1 inhibition; Potency, µM (titrated, usually from 46.1 µM), inactives show at the top dose activity, positive = more growth; hit rate 0.4% among 270,000; calls by dose curve; note: potency is the fitted concentration of half-maximal effect; actives are rising curves; nearly all actives have a fitted effect of over 50% in size
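Read-out: OD600 growth recovery of NS1-expressing budding yeast. Cells grown overnight at 30C in -URA glucose medium, washed, resuspended and diluted 1:100 in 2% galactose assay medium, pH 6.0. Same strain lacking NS1 served as positive control.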
CHX counter: counter-screen for Shiga toxin inhibitors: cycloheximide protein synthesis inhibition | cell reporter, cycloheximide protein synthesis inhibition counterscreen | max response, % | hit rate 12% among 300,000; in the data active = max response mostly above about 13%, no sharp cut-off; inactive = mostly below about 14%; note: read at 38.3 µM for the half of the compounds with a filed dose; 0% is about no effect
Pf growth 48h: inhibits P. falciparum growth in the first generation, 48 h; P. falciparum luciferase growth in erythrocytes, 48 h; Potency, µM (series often up to 28.7 µM), for the others: at the top dose activity change, negative = inhibition, hits mostly inhibitors; hit rate 5.9% among 310,000; AID 504832; note: potency is the fitted concentration of half-maximal effect; % is set by controls: 0 for no effect and ±100 for the full control effect
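Here the parasites carry a stable luciferase gene and grow inside erythrocytes in Albumax-based RPMI medium with compound for one erythrocytic cycle. Activity is scored as loss of luminescent signal.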
Pf growth 96h: P. falciparum growth inhibition at 96 hours; P. falciparum luciferase reporter growth, 96 h; Potency, µM (top dose mostly 28.7 µM), inactives show at the top dose activity change, negative = inhibition, usual class: inhibitors; hit rate 6.9% among 320,000; AID 504834; note: potency is the fitted concentration of half-maximal effect; % is set by controls: 0 for no effect and ±100 for the full control effect
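Two-generation exposure (96 h) targets delayed-death phenotype. Reporter parasites carrying integrated firefly luciferase, in red cells at 2% hematocrit and 0.05% parasitemia final, kept at 37 C, 5% CO2; luminescence loss indicates inhibition.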
Starred values were filed as active, the others as inactive; i = inactive; ? = inconclusive; . = not tested or not shown; [ ] = dose if it differs, or a comment. Most compounds without a hit are left out; they make up all but 21% or so of the library. Unless noted, calls come from the whole dose curve; as a rule, active = well fitted inhibition curve with a large enough effect; inconclusive = small, poorly fitted or top-dose-only effect, or another doubt; inactive = no such curve, though single readings can be large or run the other way.

SMILES | Shiga toxin inh | NS1 function inh | CHX counter | Pf growth 48h | Pf growth 96h
O=C(CC(=O)c1ccccc1)Nc1cc([N+](=O)[O-])ccc1Cl | 67 | ? | 16* | 0% | -9%
O=C(Nc1cc(F)cc(F)c1)c1ccc(NCCc2ccccc2)c([N+](=O)[O-])c1 | 12 | 12% | 5 | 13% | ?
COc1cc(/C=N/Nc2ccc(F)cc2F)cc(OC)c1OC | 39 | -8% | 9 | -11% | -100%
O=c1ccc2ccc(Oc3ccc([N+](=O)[O-])cc3[N+](=O)[O-])cc2o1 | 3 | -8% | -4 | 0% | -16%
C=CCn1c(SCc2n[nH]c(=S)n2-c2ccccc2)nnc1-c1ccccc1 | 32 | -1% | 2 | -13% | 6.6µM*
CCOC(=O)COc1ccccc1C1Nc2ccccc2C(=O)N1c1cccc(Cl)c1 (centres undefined) | 66* | -27% | 36* | ? | 25%
COc1cc(/C=N/N(C)C)ccc1OC(=O)c1cccs1 | 71* | -28% | 29* | 456% | 41%
Cc1ccc(C(=O)N2CCN(C)CC2)cc1S(=O)(=O)N1CCCCCC1 | -21 | 8% | 6 | -28% | 2.3µM*
Cc1ccc(N=Nc2ccc(O)cc2)c(Br)c1 | 49* | -153% | 44* | 179% | 336%
COc1ccc(NC(=O)CSc2nccn2Cc2ccco2)c(OC)c1 | 44* | -1% | 25* | 34% | 87%
CC(=O)Nc1cc2c(ccc3ccccc32)oc1=O | 16 | . | 6 | 4% | 0%
Cc1ccc(NC(=O)c2cc(NC(=O)c3ccco3)ccc2N2CCOCC2)cc1 | -9 | -10%[9.22 µM] | -4 | -11% | -1%
COc1cccc(CNC(=O)CN2C(=O)COc3ccc(S(=O)(=O)N4CCC(C)CC4)cc32)c1 | -12 | 0% | 11 | 0% | -8%
CC1CCCN(C(=O)C23CCC(C)(C(=O)C2)C3(C)C)C1 (centres undefined) | 11 | 4% | -1 | 8% | 9.3µM*
Cc1cccc(NC(=O)C2CCCN(S(=O)(=O)c3ccc4[nH]c(=O)ccc4c3)C2)c1 (centres undefined) | -3 | 7% | -3 | ? | ?
COCc1cc(C)nc(SCC(=O)Nc2cccc(C)c2C)c1C#N | 16 | 8% | -2 | ? | ?
CC(CCCC(C)(C)O)NC(=O)c1ccc2oc(CCc3ccccc3)nc2c1 (centres undefined) | 9 | -11% | 14* | 19% | -24%
O=C(Nc1nc2ccccc2s1)NC1CCCCC1 | 125* | -6% | 40* | -8% | ?
C/C(=N/NC(=O)c1nnn(-c2nonc2N)c1COc1ccccc1)c1ccc(O)cc1 | 1 | 13% | -1 | 13% | 70%
CC(C)c1ccccc1NC(=O)c1ccc2ncsc2c1 | 39* | 0% | 30* | 57% | 68%
O=C(c1ccc(Cn2cc(Br)cn2)cc1)N1N=C(C(F)F)CC1(O)C(F)F (centres undefined) | -10 | -7% | -3 | 3% | -19%
Cc1ccc(Cl)cc1N1CCN(C(=O)C2CCN(c3nnc(-n4cccc4)s3)CC2)CC1 | -1 | -64% | -1 | 13µM* | ?
Cc1cccc(Nc2cc(=O)[nH]c(=O)[nH]2)c1 | -4 | 13% | -2 | -7% | 12µM*
CCn1c(C)nc2cc(C(=O)N/N=C/c3ccc(O)cc3)ccc21 | 11 | 0% | -2 | 33% | 11%
Cc1c(C(=O)N2CCN(c3ccccc3F)CC2)sc2ncn(CC(=O)N3CCOCC3)c(=O)c12 | -8 | 0% | -2 | ? | .
SMILES | Shiga toxin inh | NS1 function inh | CHX counter | Pf growth 48h | Pf growth 96h
CCOC(=O)N1CCC(NC(=O)c2sc3nc4n(c(=O)c3c2C)CCCC4)CC1 | -8 | -5% | -3 | . | 2.3µM*
CNC(=O)/C(C#N)=C/c1c(N2CCN(c3ccccc3)CC2)nc2c(C)cccn2c1=O | 22 | 12% | -5 | ? | ?
COc1cccc(OCc2cc(C(=O)N(C)Cc3nccn3C)no2)c1 | 136* | 2% | 53* | 18% | 15%
CC(C)(C)S(=O)(=O)c1ccccc1C(=O)O | -13 | 7% | 3 | 159% | 9.3µM*
CC(=O)c1cccc(NC(=O)c2noc3c2CCc2ccccc2-3)c1 | 66* | . | 35* | i | -29%
COc1cc(SC)ccc1C(=O)Nc1ccc2c(c1)OCCO2 | 64 | -124% | 34* | 118% | 0%
CC(C)c1ccc(NC(=O)N2CCN(S(=O)(=O)c3ccccc3)CC2)cc1 | -9 | -6% | -1 | ? | -6%[5.75 µM]
CCS(=O)(=O)Nc1cc2c3c(c1)CCC(=O)N3CCC2 | -18 | -3% | 16 | -15% | ?
CC(C)(C)C1CCc2sc(-c3nnc(CCl)o3)cc2C1 (centres undefined) | 72* | . | 32* | 13µM* | ?
CCn1c(CNC(=O)c2cc(OC)c(OC)c(OC)c2)cc2ccccc21 | . | ? | 2 | 9.3µM* | ?
CSc1nc(N)c2c3c(sc2n1)COC(C(C)C)C3 (centres undefined) | -6 | -2% | -2 | . | 5.2µM*
CC(C)(C)c1ccc(NC(=O)CSc2nnc(-c3n[nH]c4ccccc34)o2)cc1 | 37* | 9% | 26 | 80% | 11%
Cc1cccn2c(=O)c3cc(C(=O)NC(C)c4ccccc4)c(=N)n(CCCn4ccnc4)c3nc12 (centres undefined) | -9 | 16% | 1 | 0.41µM* | 0.41µM*
COc1cc(C(=O)Nc2c(C)cc(C)cc2C)c(Br)c(OC)c1OC | -8 | . | -1 | -5% | 64%
CCOc1ccc2nc(SCC(=O)NCc3ccc4c(c3)OCO4)[nH]c2c1 | -8 | 10% | -1 | -16% | -10%
CCCCCN1C=CC(=C2C(=O)c3ccccc3C2=O)C=C1 | -33 | . | -15 | 0% | 3%
CCc1nnc(NC(=O)C2CCC(CNc3c(N4CCC(C)CC4)c(=O)c3=O)CC2)s1 (centres undefined) | 5 | 6% | -2 | ? | ?
CC(C)CNC(=S)NC1CC2CCCC(C1)N2Cc1cccs1 (centres undefined) | 10 | -5% | -1 | 13µM* | 3.7µM*
CNc1ccccc1C(=O)OCC(=O)N1CCN(c2ccc(OC)cc2)CC1 | 7 | -13% | -1 | -18% | 5%
CC(C)(C)C(=O)Nc1ccc(C(=O)OC2CCCCC2)cc1 | 102* | -10% | 50* | 128% | .
O=C(OCC(=O)N1CCCC1=O)c1cc2ccccc2o1 | . | . | . | 0% | -8%
CCCN(CC1CC1)C(=S)Nc1ccc(Oc2ccccc2)cc1 | -9 | 8% | -5 | 17% | -92%
CCOc1ccc(C2C(C(=O)OC)=CN(C(C)c3ccccc3)C=C2C(=O)OC)cc1 (centres undefined) | 19 | 3% | 0 | ? | 0%
CCCCN(CCCC)C(=S)NC(=O)c1ccccc1Cl | 10 | -25% | -4 | -4% | -24%
Cn1nc(C(=O)NCCc2ccc3c(c2)OCCO3)c2ccccc2c1=O | . | . | . | ? | -6%
